From PubChem BioAssay AID1345085 (National Center for Advancing Translational Sciences (NCATS), 2018)
Records with an inconclusive call do not appear. Calls of active or inactive are those of the source. The call rests on the fitted dose curve; in most records, active means well fitted cell-killing curve with a large enough effect; inconclusive means small, poorly fitted or top-dose-only effect, or effect the other way; inactive means no such curve, though single readings can be large or run the other way.

System: Tov-21-G
Assay: Confirmatory qHTS for gynecologic anti-cancer compounds from libraries of approved drugs and bioactive compounds; further: nearly all actives have a fitted effect of over 55% in size
Details: gynecologic cancer cell panel viability, ATPlite luminescence, 48 h; series mostly up to 57.7 µM
Procedure, shortened: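 ATPlite luminescence read-out of cell viability; IC50 from 11-point 1:3 titrations, 57.5 uM to 0.977 nM, 48 h compound exposure at 37 C, 5% CO2. Cells seeded at 1,000/well 16 h before dosing.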
Potency means the concentration at half of the fitted maximal effect.

| Compound | Potency |
| --- | --- |
| O=C(NOC[C@H](O)CO)c1ccc(F)c(F)c1Nc1ccc(I)cc1F | 1.72 µM (active) |
| CCn1c(-c2nonc2N)nc2c(C#CC(C)(C)O)ncc(OCC3CCCNC3)c21 (configuration not stated) | 0.0306 µM (active) |
| CCOc1cc2ncc(C#N)c(Nc3ccc(F)c(Cl)c3)c2cc1NC(=O)/C=C/CN(C)C | 2.17 µM (active) |
| CC(=O)c1cnc2ccc(-c3cc(Cl)c(O)c(Cl)c3)nc2c1NC1CCC(CN(C)C)CC1 (configuration not stated) | 0.559 µM (active) |
| COc1cc2c(NC3CCN(C(C)C)CC3)nc(C3CCCCC3)nc2cc1OCCCN1CCCC1 | 10.9 µM (active) |
| CC(=O)NCC(=O)N1C2CCC1c1cc(Nc3ncc(C(F)(F)F)c(NC4CCC4)n3)ccc12 (configuration not stated) | 3.06 µM (active) |
| Cc1cnc(Nc2ccc(CN3CCOCC3)cc2)nc1Nc1cccc(S(=O)(=O)NC(C)(C)C)c1 | 0.243 µM (active) |
| C[C@]12CCC(=O)C=C1CC[C@@H]1[C@@H]2[C@@H](O)C[C@@]2(C)[C@H]1CC[C@]2(O)C(=O)CO | inactive |
| CC(=O)OC12COC1CC(O)C1(C)C(=O)C(O)C3=C(C)C(OC(=O)C(O)C(NC(=O)OC(C)(C)C)c4ccccc4)CC(O)(C(OC(=O)c4ccccc4)C21)C3(C)C (configuration not stated) | inactive |
| CC1(C)[C@@H](O)CC[C@]2(C)[C@H]3C(=O)C=C4[C@@H]5C[C@@](C)(C(=O)O)CC[C@]5(C)CC[C@@]4(C)[C@]3(C)CC[C@@H]12 | inactive |
| CNC1CCC(N(Cc2cccc(-c3ccncc3)c2)C(=O)c2sc3ccccc3c2Cl)CC1 (configuration not stated) | 19.3 µM (active) |
| CC[C@@]1(O)C(=O)OCc2c1cc1n(c2=O)Cc2cc3c(CN(C)C)c(O)ccc3nc2-1 | 5.44 µM (active) |
| Cc1ccc(-n2[nH]c(C)c(N=Nc3cccc(-c4cccc(C(=O)O)c4)c3O)c2=O)cc1C | inactive |
| Cc1cncc2cccc(S(=O)(=O)N3CCCN(C(=O)CN)C[C@@H]3C)c12 | inactive |
| COc1cccc2c1C(=O)c1c(O)c3c(c(O)c1C2=O)C[C@@](O)(C(=O)CO)C[C@@H]3O[C@H]1C[C@H](N)[C@H](O[C@@H]2CCCCO2)[C@H](C)O1 | 8.63 µM (active) |
| Cn1c(=O)c(F)c(Nc2ccc(I)cc2F)c2c(=O)n(CC(O)CO)cnc21 (configuration not stated) | 2.73 µM (active) |

| Compound | Potency |
| --- | --- |
| CN1CCN(Cc2ccc(NC(=O)Nc3ccc(Oc4cc(NC(=O)C5CC5)ncn4)cc3)cc2C(F)(F)F)CC1 | 0.432 µM (active) |
| Cc1ccc2nc(N)[nH]c(=O)c2c1Sc1ccncc1 | inactive |
| CCc1c2c(nc3ccc(OC(=O)N4CCC(N5CCCCC5)CC4)cc13)-c1cc3c(c(=O)n1C2)COC(=O)[C@]3(O)CC | 21.7 µM (active) |
| CC(C)c1nn(-c2c(Cl)cccc2Cl)c2nc(Cc3ccc(OCCO)cc3)[nH]c(=O)c12 | 0.0863 µM (active) |
| COc1cc(Nc2ncc(F)c(Nc3ccc4c(n3)N(COP(=O)(O)O)C(=O)C(C)(C)O4)n2)cc(OC)c1OC | 1.37 µM (active) |
| Nc1ccn([C@@H]2O[C@H](CO)[C@@H](O)C2(F)F)c(=O)n1 | 6.11 µM (active) |
| COCCOc1nc(-c2ccc(Cl)c(Cl)c2)n(-c2ccc(NC(=O)CCl)cc2)n1 | 1.72 µM (active) |
| C#C[C@]1(O)CC[C@H]2[C@@H]3CCC4=CC(=O)CC[C@@H]4[C@H]3CC[C@@]21CC | inactive |
| COc1ccc(OC)c(-c2nnc3ccc(-c4ccc(OC)c(O[C@@H]5CCOC5)c4)nn23)c1 | inactive |
| CNC(=O)c1nn(C)c2c1C(C)(C)Cc1cnc(Nc3ccc(N4CCN(C)CC4)cc3)nc1-2 | 0.122 µM (active) |
| c1cc(N[C@@H]2CCNC2)nc(-c2cnc3ccc(-c4cn[nH]c4)cn23)c1 | 2.43 µM (active) |
| Cc1ccc(C(=O)Nc2ccc(CN3CCN(C)CC3)c(C(F)(F)F)c2)cc1C#Cc1cnc2cccnn12 | 1.22 µM (active) |
| Cc1ccc(C(=O)Nc2ccc(CN3CCN(C)CC3)c(C(F)(F)F)c2)cc1C#Cc1cnc2[nH]ncc2c1 | 0.0273 µM (active) |
| NS(=O)(=O)c1ccc(Nc2nc(OCC3CCCCC3)c3[nH]cnc3n2)cc1 | inactive |
| O=C(c1ccc(F)c(F)c1Nc1ccc(I)cc1F)N1CC(O)([C@@H]2CCCCN2)C1 | 9.68 µM (active) |
| OC[C@H]1O[C@@H](n2cnc3c(=S)nc[nH]c32)[C@H](O)[C@@H]1O | inactive |
